The list is not random: actives were taken first. Their share in the collection is about 1.6%.
PERK inhibitor: blocks human PERK kinase. Q9NZJ5. CHO PERK-DD fusion, SEAP luminescence translation reporter. inhibition, % at 5.6 µM. 220,000 tested, 0.17% active;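 active = inhibition above the mean inhibition of all tested compounds plus 3 SD, set separately per screening campaign, cut at about 2.9% in these data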;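 note: PERK kinase domain activated by AP20187 dimerizer at 100 nM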
PABP1 MLLE inh: inhibitors of microRNA-mediated deadenylation, human PABP1 MLLE binding | P11940 | GST-MLLE / FITC-PAM2 fluorescence polarization | inhibition, % at 20 µM | 360,000 tested, 0.36% active | AID 588489; in the data active = inhibition above about 35%, passing the limit was not always enough
PABP polyA inh: PABP-poly(A) binding inhibition | P11940 | PABP-poly(A) RNA binding, fluorescence polarization | inhibition, % at 35 µM | 290,000 tested, 1% active;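 note: calls also rest on retests at 20 µM and on dose response follow-up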
eIF4H FP inh: inhibitors of RNA binding by human eIF4H; Q15056; eIF4H fluorescence polarization binding assay; inhibition, % at 35 µM; 290,000 tested, 0.94% active;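 note: calls also rest on retests at 20 µM and on dose response follow-up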
eIF4E-4G inh: blocks eIF4E binding to eIF4G | P63073+Q04637 | TR-FRET eIF4E-eIF4GI(517-606) binding, 2 h | inhibition, % at 21.7 µM | 220,000 tested, 0.37% active;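 active = inhibition above about 30%, limit read from the data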
A number is an active result; i = inactive; ? = inconclusive; nt = no result given; + = active, no number; ! = not active in a repeat; [ ] = another dose, or the depositor's remark. Unless noted, the rule behind the calls is not given here.

SMILES	PERK inhibitor	PABP1 MLLE inh	PABP polyA inh	eIF4H FP inh	eIF4E-4G inh
COCCn1c(C)cc(/C=C2\NC(=S)N(C)C2=O)c1C	i	i	2.8	i	i
C[n+]1cc(-c2ccccc2)n2c1CCCCC2	i	i	65	i	i
CS(=O)(=O)Nc1cccc(C2=NN(C(=O)CCCC(=O)O)C(c3cccs3)C2)c1 (stereo not drawn)	nt	i	i	i	nt
Cc1ccc(CN(C)C(=O)COC(=O)CSc2ccc([N+](=O)[O-])cc2)cc1	nt	43.3	nt	nt	nt
O=C(NC(C(=O)O)c1ccccc1)c1ccccc1 (stereo not drawn)	i	i	i	i	i
CCCC(=O)NC(NC(=S)Nc1ccc(S(N)(=O)=O)cc1)C(Cl)(Cl)Cl (stereo not drawn)	i	i	i	i	i
Cc1ccc(C(=O)N/C(=C/c2ccco2)C(=O)OCN2C(=O)c3ccccc3C2=O)cc1	i	i	i	79.3	i
CCN(CC)S(=O)(=O)c1ccc2c(c1)nc(SCn1nnc3ccccc3c1=O)n2CC	i	43	i	i	i
CN1CCN(c2c(F)cc3c(=O)c(C(=O)O)cn4c3c2SCC4)CC1	i	i	60.6!	97.0!	i
CS(=O)(=O)Nc1ccc(C(=O)NCCSCc2ccco2)cc1	i	i	i	i	i
CCOC(=O)c1ccc2c(c1)n(CC)c(C)[n+]2CC	i	i	i	i	i
O=C(COC(=O)/C=C/c1ccco1)NCc1ccccc1Cl	i	i	i	i	i
O=C(CSc1ccccn1)N1CCN(C(=O)CSc2ccccn2)CC1	nt	i	i	i	nt
C=CCN1C=CC(=O)[C@@H](OC(=O)Nc2ccc(Br)cc2)[C@H]1c1ccccc1Br	nt	i	nt	nt	nt
CCN1c2ccccc2N(C)C1(C)c1ccccc1 (stereo not drawn)	i	i	6.9	83.8	42.7[fluorescence artefact?]
Cc1noc(C)c1S(=O)(=O)Nc1ccc2c(c1)C(=O)N([C@H](C)CO)C[C@H](C)[C@@H](CN(C)C(=O)Nc1ccc3c(c1)OCO3)O2	nt	i	nt	nt	nt
Cc1ccc2c(c1)-c1c(ssc1=S)C(C)(C)N2C(=O)CSC1=NCCS1	i	i	i	i	i
NC(=O)Cn1c(=O)n(Cc2ccco2)c(=O)c2c3c(sc21)CCCCC3	i	i	50	98	i
N=c1c(C(=O)NCc2ccco2)cc2c(=O)n3ccccc3nc2n1Cc1ccccc1	i	i	69.0	76.7	i
Cc1ccc(S(=O)(=O)N2CCCCC2)cc1C(=O)OC1CCCCC1=O (stereo not drawn)	nt	i	nt	nt	nt
Cc1ccc(NC(=O)CNc2ccccc2N2CCCC2=O)cc1S(=O)(=O)N1CCOCC1	nt	i	nt	nt	nt
CCCCN(C(=O)c1cccc(S(=O)(=O)N2CCOCC2)c1)c1c(N)n(CCC)c(=O)[nH]c1=O	i	i	52	i	i
CCOC(=S)SCc1cn2cccc(C)c2n1	i	38.9	i	i	i
O=C(COC(=O)c1ccccc1Nc1cccc(C(F)(F)F)c1)NCc1ccco1	i	i	i	54	i
Cn1c(=O)c2c(ncn2CC(=O)N/N=C/C=C/c2ccco2)n(C)c1=O	i	i	101.8	99.1	i
SMILES	PERK inhibitor	PABP1 MLLE inh	PABP polyA inh	eIF4H FP inh	eIF4E-4G inh
CCC(CC)COC(=O)C(C#N)c1nc2ccccc2nc1N1CCN(CC)CC1 (stereo not drawn)	i	i	53	81	i
COc1ccc(C(CC(=O)NCc2ccccc2)Sc2n[nH]c(-c3ccccc3)n2)cc1 (stereo not drawn)	i	i	53.9	85.6	i
N=c1c(C(=O)NC2CCCC2)cc2c(=O)n3ccccc3nc2n1C1CCCC1	i	i	i	i	nt
O=C(N/N=C/C=C/c1ccco1)/C(=C/c1ccccc1)NC(=O)c1ccccc1	i	i	+	51.0	i
O=C(NC(Cc1ccccc1)C(=O)O)/C(=C\c1ccccc1F)NC(=O)c1ccccc1 (stereo not drawn)	i	i	i	i	i
CC1c2ccccc2-c2ccccc2N1C (stereo not drawn)	nt	i	nt	nt	nt
Cc1sc2nc(CSc3nc4ccccc4c(=O)n3CCCN3CCOCC3)[nH]c(=O)c2c1C	i	i	122	?	i
CCCCCCCn1c(=N)n(CC(O)c2ccco2)c2ccccc21 (stereo not drawn)	i	i	i	i	i
COc1ccc(S(=O)(=O)N2CCCCCC2)cc1C(=O)N(C)CC(=O)Nc1ccccc1C(F)(F)F	nt	i	nt	nt	nt
O=c1[nH]c(/C=C\c2ccc(O)c(O)c2)nc(O)c1[N+](=O)[O-]	nt	i	41	50	nt
Oc1c(Br)cc(Br)c(/C=N/n2c(-c3ccccc3)n[nH]c2=S)c1Br	nt	i	66.1	43.9	nt
CCOC(=O)c1ccc2c(c1)[n+](CC)c(C)n2-c1ccccc1	i	i	72.7	i	i
CC(=O)Nc1cccc(NC(=O)CSc2ncc(C(=O)Nc3ccc(F)cc3)c(=O)n2C)c1	nt	i	nt	nt	nt
CC(C)(C)c1ccc2c(c1)OC(C(=O)N/N=C\c1ccc(-c3cccc(C(=O)O)c3)o1)CO2 (stereo not drawn)	i	i	68	73	i
CCCc1cc(=O)[nH]c(SCC(=O)N2c3ccccc3NC(=O)C2(C)C)n1	nt	i	nt	nt	nt
CCC(c1nc2ccccc2[nH]1)N(C(=O)C1=NNC(=O)CC1)c1ccccc1 (stereo not drawn)	nt	i	nt	nt	nt
CCOc1ccc(OCC(=O)OC(C)C(=O)NC2CCCC2)cc1 (stereo not drawn)	nt	i	nt	nt	nt
O=C(O)CCCC(=O)Nc1ccc(N2CCCC2)cc1	i	i	i	69.1	i
CCc1ccccc1NC(=O)c1cccc(NC(=O)/C=C/c2ccco2)c1	i	i	i	i	i
O=C(COC(=O)c1cccc(S(=O)(=O)N2CCc3ccccc3C2)c1)NCc1ccco1	i	i	6.7	87	i
Cc1ccc(C(=O)NNC(=O)C2CCN(S(=O)(=O)c3ccc(C)cc3)CC2)cc1	i	i	i	i	i
CN(CCc1ccccc1)C(=O)c1ccc(NC(=O)Cc2ccc(NC(=O)C3CCCN(C(=O)C4CC4)C3)cc2)cc1 (stereo not drawn)	nt	i	nt	nt	nt
O=C(NCc1ccc(Cl)cc1)c1ccc(CNc2c(N3CCCC3)c(=O)c2=O)cc1	i	i	i	i	56.6
O=C1OCCC1=COCCCCCOC=C1CCOC1=O	nt	i	nt	nt	nt
CCCCCC(=O)NC(NC(=S)Nc1ccc(S(N)(=O)=O)cc1)C(Cl)(Cl)Cl (stereo not drawn)	i	i	35.4	61.1	i
SMILES	PERK inhibitor	PABP1 MLLE inh	PABP polyA inh	eIF4H FP inh	eIF4E-4G inh
CCC/C(=N/NC(=O)c1csc(C)c1C)c1ccc(Cl)s1	i	i	i	+	i
COc1ccc(CCNC(=O)c2cc3c(=O)n4cccc(C)c4nc3n(Cc3ccco3)c2=N)cc1OC	nt	i	i	63.3	nt
C#CCN1C(C)=CC(=O)[C@@H](O)[C@H]1c1ccccc1Br	nt	i	nt	nt	nt
COc1ccc(C)cc1S(=O)(=O)N(CC(=O)Nc1cc([N+](=O)[O-])ccc1C)c1ccc(C)c(C)c1	i	i	51	+	i
O=C(CN1C(=O)c2ccccc2C1=O)c1ccccc1	i	i	i	i	i
CCOC(=O)Cc1csc(NC(=O)c2sc3nc4cc(C)ccc4cc3c2N)n1	i	i	+	?	i
Cc1ccc(SCC(=O)NC(=O)c2ccccc2Br)c(C)c1	nt	i	nt	nt	nt
CCCCn1c(/C=C/c2ccco2)nc2ccccc21	i	i	2.2	52	i
Cc1ccc(S(=O)(=O)NCCCNS(=O)(=O)c2ccc(C)cc2)cc1	nt	i	nt	nt	nt
NS(=O)(=O)c1ccc(NC(=S)NCc2ccc(Cl)cc2)cc1	i	i	i	i	35
COC(=O)C1C2C=CC3(CN(Cc4ccco4)C(=O)C13)O2 (stereo not drawn)	i	i	i	i	i
O=C(N/C(=C/c1ccco1)C(=O)N1CCCCCC1)c1cccs1	i	i	44.7	i	i
Cc1ccccc1NC(=O)c1sc2nc3c(c(-c4ccco4)c2c1N)CCCC3	i	i	i	i	i
COc1ccc(CCC(=O)Nc2ccc(C)c(S(=O)(=O)N(C)C)c2)cc1OC	i	i	i	i	i
